Rows were chosen to be rich in hits. Some 2.1% of all compounds tested hit in one or more screens of this group.
CF NFkB inh: inhibitors of PAF-induced NF-kB signaling, primary screen, cell-based, GFP fluorescence, uHTS; KKLEB NF-kB-GFP reporter, GFP fluorescence overnight; inhibition, % at 5 µM; actives 0.86% (n = 360,000);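 active = at least 50% inhibition at 5 µM, scaled per plate between neutral and stimulator controls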;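 note: PAF is a Pseudomonas aeruginosa culture filtrate used as stimulus; plate controls were PAF-stimulated DMSO wells for no effect and unstimulated DMSO wells for full effect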
EWS-Fli block: EWS/Fli-driven NR0B1 reporter inhibitors, primary screen, A673 cells, NR0B1 luciferase, luminescence, MLPCN library. viability-normalised. inhibition, % at 12.6 µM. actives 0.67% (n = 350,000). AID 651661, 2012;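 active = mean inhibition of at least 50% after viability correction, with every replicate also passing that limit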;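 note: firefly luciferase signal divided by Alamar Blue viability fluorescence both relative to DMSO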
HIF-2a block: HIF-2a reporter inhibitors, primary screen, luminescence, 786-0 RCC cells; inhibition, % at 18.8 µM; 786-0 RCC cells HIF-2a reporter, luciferase luminescence, overnight; actives 0.72% (n = 360,000);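 active = inhibition of the luminescence signal of 40% or more relative to plate controls, in a single-dose primary screen at 18.75 µM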
KKLEB cytotox: cytotoxicity in KKLEB CF airway cells, primary screen, cytotoxicity control for CF NF-kB inhibitor project, cell-based, uHTS, fluorescence assay plates. KKLEB CF airway cells viability, ATPlite luminescence, overnight; hits give low values; cells stimulated with P. aeruginosa culture filtrate. activity change (cytotoxicity), % at 5 µM. actives 0.36% (n = 360,000);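 active = corrected activity change at or below -50% at 5 µM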
PAX8 inh HTS: inhibitors of PAX8-driven TPO luciferase reporter, primary screen, RMG-I cells, single concentration; actives 1.2% (n = 360,000); SteadyGlo, 24 h; inhibition, % at 12.6 µM;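 active = mean replicate inhibition at least 60% with every replicate also reaching 60%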;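 note: luciferase light reporting Pax8 driven TPO promoter activity; plate controls were median of neutral control wells for no effect and mitoxantrone controls for full effect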
CF NFkB inh conf: inhibitors of PAF-induced NF-kB signaling, retest, confirmation, cell-based, GFP fluorescence, single concentration; shares compounds with CF NFkB inh; KKLEB CF airway cells, overnight; inhibition, % at 5 µM; actives 64% (n = 1,300); AID 602472, 2012; in the data active = inhibition above about 40%;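 note: stimulus PAF is a Pseudomonas aeruginosa filtrate and not platelet activating factor; plate controls were DMSO wells with stimulus for no effect and unstimulated DMSO wells for full effect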
Active calls of the source: *; nt = no result given.

SMILES | CF NFkB inh | EWS-Fli block | HIF-2a block | KKLEB cytotox | PAX8 inh HTS | CF NFkB inh conf
CCCN(CCO)CCCc1ccccc1 | 1.8 | nt | 8.9 | 1.9 | nt | nt
CCCCCCNC(=O)O[C@H]1Cn2c(=O)ccc(=O)n2[C@@H]2CN(S(=O)(=O)c3ccc(C)cc3)C[C@]12O | 61.6* | 70.5* | 32.7 | -14.5 | 76.6* | 39.6
COc1ccccc1S(=O)(=O)N[C@H]1C=C[C@@H](CC(=O)N2CCCCC2)O[C@H]1CO | nt | 4.3 | nt | nt | -3.0 | nt
CCN(CC)CCN(C(=O)CCS(=O)(=O)c1ccccc1)c1nc2cc3c(cc2s1)OCO3 | 53.3* | nt | 11.7 | -7.4 | -26.3 | 2.9
Cc1[nH]nc2c1-c1nc3ccccc3nc1C(C)(C)C2 | 51.4* | nt | 22.9 | -13.9 | nt | 54.3*
COc1ccc(-c2cnc3c(c2)C(=O)N([C@@H](C)CO)C[C@@H](C)[C@@H](CN(C)C(=O)C2CC2)O3)cc1 | nt | -0.6 | nt | nt | nt | nt
OCCN1CCN(c2ncnc3ccc(Br)cc23)CC1 | 53.1* | -9.5 | 27.5 | -8.8 | -32.1 | 67.0*
c1ccc(-c2cc(-c3nc4ccccc4[nH]3)c3ccccc3n2)cc1 | 56.3* | 5.1 | -59.2 | -8.1 | 3.4 | -86.6
COc1ccc2ccc(O)c(CN3CCN(S(=O)(=O)c4cccc(C(F)(F)F)c4)CC3)c2c1 | 69.8* | 14.2 | 17.5 | -30.5 | 9.2 | 28.6
COc1c(/C=N/Nc2ccc([N+](=O)[O-])cc2[N+](=O)[O-])c(C)nn1-c1ccccc1 | 59.9* | nt | 3.9 | -38.2 | -7.8 | 41.0*
COc1ccc(CCNC(=O)c2c(O)c3c([nH]c2=O)CCCC3)cc1 | 51.2* | nt | 11.7 | -35.6 | nt | 35.6
OCCN1CCN(c2nc(-c3ccccc3)c3cc(Br)ccc3n2)CC1 | 28.7 | 5.2 | 2.7 | -15.4 | -7.4 | nt
CCN(C(=O)COC(=O)c1ccc([N+](=O)[O-])o1)c1cccc2ccccc12 | 65.6* | 1.3 | 11.4 | -15.5 | 12.6 | 17.5
C[C@@H]1CCCCO[C@@H](CN(C)C)[C@H](C)CN([C@H](C)CO)C(=O)c2cc(NC(=O)Nc3cccc4ccccc34)ccc2O1 | nt | -7.9 | nt | nt | 14.0 | nt
CCOC(=O)c1ccc(NC(=O)Nc2nncs2)cc1 | 66.3* | -2.4 | -147.8 | -22.1 | 27.7 | 80.8*
CCOc1ccc(C(C(=O)NC2CCCC2)N(C(=O)c2snc(C(N)=O)c2N)c2cccc(O)c2)cc1 (stereo not given) | 75.0* | -5.9 | 1.3 | -11.0 | 54.6 | 69.8*
Cc1cccc(Nc2nc(N)nc(CN3CCC(C(N)=O)CC3)n2)c1C | -4.9 | nt | 7.0 | 0.7 | nt | nt
N#CC(C#N)c1ccnc2ccccc12 | 58.3* | 4.8 | -0.4 | -13.6 | -52.2 | 45.8*
Cc1ccc(-c2onc3ccc(C(=O)/C=C/N(C)C)cc23)cc1 | 67.9* | -9.5 | -38.6 | -3.3 | -11.4 | 46.8*
CCOc1cc(Br)c(Br)c(C=Nc2ccc(NC(C)=O)cc2)c1O | 69.1* | -5.3 | 28.3 | -1.4 | -40.8 | 61.5*
CC(=O)Nc1cccc(NC(=O)c2cc(-c3cccnc3)nc3ccc(Br)cc23)c1 | 83.6* | 13.6 | -73.2 | -44.3 | nt | 57.1*
O=S(=O)(c1ccc2ccccc2c1)N1CCCCCC1 | 11.9 | 5.7 | 6.2 | 1.7 | 7.2 | nt
Cc1cccc(NC(=O)c2nc[nH]c2C(=O)NCCCCNC(=O)c2[nH]cnc2C(=O)Nc2cccc(C)c2)c1 | 56.1* | 22.2 | 7.0 | -39.3 | 4.3 | 33.2
O=c1cc(-c2ccc([N+](=O)[O-])cc2)c2ccc(O)cc2o1 | 52.6* | 4.0 | 10.7 | 13.7 | 0.3 | 24.9
CC(=O)c1c(O)cc2c3c1OC(C)(C)C1CCC(C)(CC31)O2 (stereo not given) | 74.1* | -2.5 | 12.5 | -23.5 | -2.0 | 65.5*
SMILES | CF NFkB inh | EWS-Fli block | HIF-2a block | KKLEB cytotox | PAX8 inh HTS | CF NFkB inh conf
O=C(C[C@@H]1CC[C@@H]2NC[C@H](O)COC[C@H]2O1)NCc1ccc2c(c1)OCO2 | nt | -8.5 | nt | nt | 21.3 | nt
COc1ccccc1-c1ccc([C@@H]2[C@H]3CN(C(=O)c4cccnc4)CCCCN3[C@H]2CO)cc1 | nt | -4.9 | nt | nt | -12.0 | nt
C[C@@H]1CN([C@H](C)CO)C(=O)c2cc(C#CC3CC3)cnc2O[C@H]1CN(C)C(=O)Cc1ccccn1 | nt | 2.7 | nt | nt | nt | nt
CCOC(=O)c1c(NC(=O)Cc2cccs2)sc(C(=O)NC2CCCCC2)c1C | 50.9* | nt | -11.2 | -29.4 | nt | 19.0
O=C(NC1CCC1)[C@@H]1[C@@H](CO)[C@@H]2Cn3c(ccc(-c4ccccc4)c3=O)[C@H]1N2CC1CC1 | nt | 2.7 | nt | nt | nt | nt
Fc1ccc(F)c(C2=NNC(=Nc3ccccc3F)SC2)c1 | -17.1 | 27.6 | -292.7 | 3.2 | 9.9 | nt
COc1ccc(Cc2nnc(SCc3ccc([N+](=O)[O-])cc3)o2)cc1 | 65.4* | -13.8 | 19.6 | 0.2 | -17.0 | 85.9*
Cc1ccc(S(=O)(=O)N2[C@@H](c3ccc(C(C)(C)C)cc3)C(C(=O)O)=CC[C@H]2c2ccc(C(C)C)cc2)cc1 | 62.3* | -17.0 | 15.7 | 12.0 | 0.5 | 53.0*
N#C[C@H]1[C@@H](c2ccccc2C2=CCCCC2)[C@@H](CO)N1C(=O)c1cccc(F)c1 | nt | 0.3 | nt | nt | nt | nt
COc1ccc(-n2ncc3c(N4CCN(Cc5ccccc5)CC4)ncnc32)cc1 | 65.9* | -20.8 | -215.1 | 5.8 | -0.8 | 73.8*
COc1ccc(CN(C)C[C@@H]2Oc3ccc(NS(=O)(=O)c4ccc(Cl)cc4)cc3C(=O)N([C@H](C)CO)C[C@@H]2C)cc1 | nt | 7.4 | nt | nt | 6.2 | nt
O=C(C1CCC1)N1CC(=O)N2[C@H](CO)[C@H](c3ccc(-c4ccccc4F)cc3)[C@@H]2C1 | nt | 4.5 | nt | nt | -13.3 | nt
O=[N+]([O-])c1cc(S(=O)(=O)N2CCCC2)ccc1OCCOc1ccccc1 | 50.3* | 8.5 | -19.0 | -22.0 | 1.2 | 15.3
O=c1c2ccccc2sn1-c1ccccc1 | 0.7 | nt | -68.9 | -12.9 | nt | nt
OC[C@@H]1[C@H](c2ccccc2)C2(CN(Cc3nccs3)C2)N1Cc1cccnc1 | nt | 4.8 | nt | nt | -0.4 | nt
CCOc1cc2c(cc1O)C(=NO)CC1C2CCC2(C)C(O)CCC12 (stereo not given) | 52.4* | 41.8 | 31.5 | -27.9 | 51.5 | 75.0*
C/C(=N\NC(=O)c1ccc(Cl)cc1)c1cccs1 | -7.2 | 19.5 | -63.8 | -12.2 | -73.1 | nt
O=C(Cc1ccc(-c2ccccc2)cc1)Nc1ccccn1 | 19.5 | -43.3 | -189.9 | -19.2 | -7.6 | nt

Bioassay records from PubChem BioAssay.
